High-throughput results from PubChem.
TDP1 cell noCPT = qHTS for Inhibitors of human tyrosyl-DNA phosphodiesterase 1 (TDP1): qHTS in cells in absence of CPT | DT40 Tdp1-/- hTDP1 cells, no CPT, ATP luminescence, 48 h | Potency, µM (titrated, usually from 46.2 µM), without a hit: at the top dose activity change, negative = growth inhibition, most hits filed as inhibitors | 420,000 tested, 15% active | AID 686978, 2013; further: nearly all actives have a fitted effect of over 55% in size
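Seeded 400 DT40-hTDP1 cells/well (vehicle DMSO, no 20 nM CPT); pinned compounds; ≥48 hr at 37 °C; CellTiter-Glo luminescence as viability measure.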
HT1080 IDH1KD tx = toxicity to HT-1080 IDH1 knockdown cells (counter line). HT-1080 IDH1 knockdown viability, ATP luminescence, 48 h. Potency, µM (doses to about 46.1 µM), without a hit: at the highest dose activity, negative = toxicity, actives largely listed as cytotoxic. 360,000 tested, 2% active;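 further: 0% = DMSO wells and -100% = cell-free medium wells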
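Knockdown cells (IDH1KD HT-1080) received compounds 2 h after plating at 750 cells/well and were kept 48 h at 37 °C in 5% FBS RPMI. A CellTiter-Glo luminescence read gave % activity for curve fitting.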
HT1080NT lethal = kills 2HG-producing HT-1080-NT fibrosarcoma cells; HT-1080-NT fibrosarcoma viability, CellTiter-Glo ATP luminescence, 48 h; 360,000 tested, 1.6% active; AID 686970; Potency, µM (titrated, usually from 46.1 µM), for the others: top-dose activity, negative = less viability, actives largely listed as cytotoxic;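 further: NT is the 2HG producing partner of a matched IDH1 knockdown line; 0% = DMSO-treated cells and -100% = media-only wells without cells; nearly all actives have a fitted effect of over 55% in size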
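HT-1080-NT fibrosarcoma cells (2HG-overproducing), 750 cells/well in RPMI with 5% FBS, dosed after 2 h and incubated 48 h at 37C. CellTiter-Glo luminescence normalized to DMSO and no-cell wells; concentration-response curves fitted and classed.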
KB-3-1 cytotox = kills parental KB-3-1 adenocarcinoma cells | Potency, µM (top dose mostly 46.1 µM), hits mostly cytotoxic | KB-3-1 viability, CellTiter-Glo ATP luminescence, 72 h | 400,000 tested, 1.4% active; further: nearly all actives have a fitted effect of over 60% in size
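Using CellTiter-Glo luminescence, growth of non-resistant KB-3-1 adenocarcinoma cells is assessed 72 h after pin-tool compound addition at 37 °C. Normalized responses across the concentration series yield fitted curves.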
KB-V1 cytotox = kills drug-selected multidrug resistant KB-V1 cells | KB-V1 MDR cells viability, CellTiter-Glo, 72 h | Potency, µM (series often up to 46.1 µM), hits mostly cytotoxic | 400,000 tested, 3.4% active | AID 1347076; further: nearly all actives have a fitted effect of over 60% in size
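Potencies derive from concentration-effect curves fitted to normalized luminescence (CellTiter-Glo) of KB-V1 cells treated for 72 h at 37 degrees C in phenol-red-free DMEM containing 10% FBS.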
TDP1 cell CPT = DT40-hTDP1 cell growth loss with CPT. chicken DT40 Tdp1-/-;hTDP1 cells + 20 nM CPT, ATP luminescence, 48 h. Potency, µM (series often up to 46.2 µM), inactives show top-dose activity change, negative = growth inhibition, most hits filed as inhibitors. 420,000 tested, 12% active; further: nearly all actives have a fitted effect of over 55% in size
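Chicken DT40 Tdp1-/- cells complemented with human TDP1, 400 cells/well, exposed to compounds plus 20 nM camptothecin for at least 48 h at 37 C; viability read as ATP content by CellTiter-Glo luminescence.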
Starred values were filed as active, the others as inactive; i = inactive; ? = inconclusive; . = no result shown; [ ] = remark or other dose. In the library only some 19% were active in any assay of this set; here they are far more common. The call rests on the fitted dose curve; in most records, active means well fitted curve in the direction sought with a large enough effect; inconclusive means small, poorly fitted or top-dose-only effect, or another doubt; inactive means no such curve, though single readings can be large; an effect the other way counts as inactive or inconclusive. Unless noted, on the % scale 0 is the no-effect control and ±100 the full control effect; potency means the concentration at half of the fitted maximal effect.

SMILES	TDP1 cell noCPT	HT1080 IDH1KD tx	HT1080NT lethal	KB-3-1 cytotox	KB-V1 cytotox	TDP1 cell CPT
CCC(C)n1c(=O)c2sccc2n2c(CCCC(=O)N3CCN(c4ccccc4)CC3)nnc12 (configuration not stated)	?	.	.	.	.	-65%
CCCc1cc(=O)oc2cc(OCC(=O)NCCc3c[nH]c4ccc(OC)cc34)ccc12	15µM*	-24%	-22%	i	i	16µM*
NC(=S)N/N=C/c1ccccc1O	?	11%	7%	i	i	?
COc1ccc(NC(=O)CSc2nc(=O)n(CCN3CCOCC3)c3c2CCCC3)c(OC)c1	-25%	4%	4%	i	8.2µM*	5%
O=C(NC(=S)N1CCCCCC1)c1cccc([N+](=O)[O-])c1	16µM*	-4%	-1%[9.24 µM]	i	i	?
CCOc1ccccc1NC(=O)C1CCCCN1S(=O)(=O)c1ccccc1 (configuration not stated)	21µM*	-2%	-1%	?	8.2µM*	?
CC(=O)N1CCC[C@@]2(CCN(C(=O)Nc3cccc(C#N)c3)C2)C1	21%	.	.	.	.	1%
COc1ccc(-c2cn3ccccc3n2)cc1[N+](=O)[O-]	-22%	-2%	-3%	i	?	5%
COc1cccc(C2CC(c3c(-c4ccccc4)c4cc(Cl)ccc4[nH]c3=O)=NN2S(C)(=O)=O)c1OC (configuration not stated)	16µM*	18µM*	?	?	?	21µM*
COc1ccc(CNC(c2ccccc2)c2ccc(Cl)cc2)cc1 (configuration not stated)	16µM*	-26%	-26%	i	i	?
COc1ncc2nc(-c3cccs3)c(=O)n(C)c2n1	1%	.	.	.	.	-28%
CCOC(=O)c1ccc(N2C(=O)c3n[nH]c(-c4ccco4)c3C2c2ccc(F)cc2)cc1 (configuration not stated)	23µM*	.	.	i	i	23µM*
CC1CCCC(C)N1CCOc1cc(N)ccc1C#N (configuration not stated)	-6%	1%	-2%	i	i	14%
S=c1nc(C2CCCCC2)n(-c2ccccc2)[nH]1	23µM*	11%	16%	i	i	?
COc1ccc(C(=O)CC2(O)C(=O)N(Cc3ccccc3Cl)c3ccccc32)cc1 (configuration not stated)	.	.	.	?	18µM*	.
COc1ccc(C2=NN3C(C2)c2ccccc2OC3c2cccs2)cc1 (configuration not stated)	-20%	-7%	-18%	i	?	-17%
COC(=O)[C@@]12C[C@@H](CC(=O)NCC3CCCCC3)C(=O)N(Cc3ccc4c(c3)OCO4)C1=CCC(C)(C)C2	?	?	?	?	21µM*	?
O=C(CSc1ccccn1)N1CCN(C(=O)CSc2ccccn2)CC1	2%	4%	6%	i	i	5%
CCOc1ccc(OCC)c(NC(=O)C2CCN(c3cnccn3)CC2)c1	7%	0%	-3%	i	i	5%
O=C(CCCN1CCC(C(O)c2ccc(F)cc2)CC1)c1ccc(F)cc1 (configuration not stated)	?	.	.	.	.	-29%
CCOC(=O)c1ccccc1NC(=O)CN1CCCN(Cc2cccc(Cl)c2)S1(=O)=O	?	.	.	i	i	?
O=c1[nH]/c(=C/c2ccc3c(c2)OCO3)c(=O)[nH]/c1=C/c1ccc2c(c1)OCO2	-9%	.	.	i	i	-2%
COc1ccc(CNC(=O)Nc2ccccc2)cc1	?	5%	1%	i	i	?
O=C(CCNc1cccc(C(F)(F)F)c1)c1ccco1	16µM*	?	?	i	i	21µM*
CN(C)c1ncnc2ccc(-c3ccoc3)cc12	?	.	.	.	.	18µM*
SMILES	TDP1 cell noCPT	HT1080 IDH1KD tx	HT1080NT lethal	KB-3-1 cytotox	KB-V1 cytotox	TDP1 cell CPT
O=S(=O)(c1ccc2ccccc2c1)N1CCOCC1	0%	-3%	-3%	i	i	-5%
CC(=O)c1ccc(OCc2cc(C(=O)N(C)CC3COc4ccccc4O3)no2)cc1 (configuration not stated)	13µM*	0%	-1%	i	?	10µM*
Cc1ccnc(NC(=S)N2CCN(c3ccc(N)cc3)CC2)c1	.	.	.	i	i	.
Cc1noc(C)c1COc1cccc(C(=O)OCC(=O)N2CC(=O)Nc3ccccc32)c1	0.65µM*	1.8µM*	?	1.5µM*	?	0.58µM*
CSc1c(SCc2ccccc2)cnn(-c2ccccc2)c1=O	?	-6%	-2%	i	?	?
CCOc1cc(C=NN2CCCCCC2)ccc1O	?	-13%	-7%	i	i	-2%
N#CCCN(Cc1cccnc1)S(=O)(=O)c1ccc(S(=O)(=O)NC2CCCCC2)cc1	?	-3%	-9%	i	?	-23%
C=CC[C@@H](Cc1ccc(F)cc1)C(=O)OC[C@H]1CCCN1C(=O)[C@@H](CC=C)CC(=O)N[C@H](CO)Cc1ccccc1	?	-7%	-4%	i	i	?
O=C(Nc1ccccc1C(F)(F)F)c1ccc(CN2CCC(Cc3ccccc3)CC2)cc1	-96%	23µM*	16µM*	?	?	18µM*
Cc1ccc(NC(=O)/C=C2\NC(=O)CS2)cc1	-7%	26%	25%	i	i	20%
CCc1nnc(NC(=O)COc2ccccc2[N+](=O)[O-])s1	-20%	2%	8%	i	i	-16%
CCCCN1C(Nc2ccccc2)=NC[C@@H]1Cc1ccccc1	?	-17%	-16%	i	i	23µM*
O=C(Nc1ccc(OC(F)(F)F)cc1)C1CCCCN1S(=O)(=O)c1ccccc1 (configuration not stated)	15µM*	-1%	-20%	?	?	?
CC[C@@H]1CCC[C@@H](O)[C@@H](C)C(=O)O[C@H](C)[C@@H](C)C/C=C(C)/C(OC)=C\C(=O)N(C)C([C@@H](C)CC)C(=O)N(C)[C@@H](C(C)C)C(=O)N(C)[C@@H](COC)C(=O)N2CCC[C@H]2C(=O)N(C)[C@@H](C(C)C)C(=O)N2CCC[C@H]2C(=O)O1 (some centres not stated)	0.21µM*	?	?	?	1.8µM*	0.15µM*
Cc1ccc(C)c(N2CCN(C(=O)c3cccc(-n4c(C)nc5cccnc54)c3)CC2)c1	13µM*	.	.	i	?	7.3µM*
CC(=O)Oc1ccc(C2C3=C(CC(C)(C)CC3=O)Nc3cc4c(cc32)OCCO4)cc1 (configuration not stated)	6%	0%	-2%	i	i	-1%
C=CC[C@@H](Cc1ccc(F)cc1)C(=O)OC[C@H]1CCCN1C(=O)[C@@H](CC=C)CC(=O)N[C@@H](CO)Cc1ccccc1	12µM*	-3%	-2%	i	i	12µM*
